Measurements reported in the supplement of paper PMC10849652.
Of roughly 8,800 targets only a part is listed; those with a hit were picked by preference. About 0.5% of all pairs of compound and target were hits. Values without a mark were called inactive.

How the values were obtained:
Assay in all cases: log2 fold change, soluble protein after heating vs DMSO (PISA); higher = thermal stabilisation; K562 lysate, 10 uM; active = over 0.2 and 3.5 SD of the protein, either way, in both replicates (recomputed)
lapatinib = compound: CS(=O)(=O)CCNCc1ccc(-c2ccc3ncnc(Nc4ccc(OCc5cccc(F)c5)c(Cl)c4)c3c2)o1 [lapatinib]
How it was run: (§1)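 A 30 min treatment with 10 μM compound was applied to crude K562 extract at 1 mg/mL protein in PBS pH 7.4 with 1 mM MgCl2. Heating for 3 min spanned 48°C-58°C, after which aliquots were pooled, adjusted to 0.5% NP-40 at 4°C and spun at 21,000xg for 90 min. TMTpro 16plex LC-MS/MS of the supernatant, with channel sums equalised, gave values recorded as log-two fold change in thermal stability against solvent controls, from duplicates.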

pictilisib = compound: CS(=O)(=O)N1CCN(Cc2cc3nc(-c4cccc5[nH]ncc45)nc(N4CCOCC4)c3s2)CC1 [pictilisib]
How it was run: as §1

crizotinib = compound: C[C@@H](Oc1cc(-c2cnn(C3CCNCC3)c2)cnc1N)c1c(Cl)ccc(F)c1Cl [crizotinib]
How it was run: as §1

[1] = compound: C[C@H](C1=CC=C(C=C1)C(=O)NC2=C3C=CNC3=NC=C2)N
How it was run: as §1

duvelisib = compound: C[C@H](Nc1ncnc2nc[nH]c12)c1cc2cccc(Cl)c2c(=O)n1-c1ccccc1 [duvelisib]
How it was run: as §1

gandotinib = compound: Cc1cc(Nc2cc(CN3CCOCC3)c3nc(C)c(Cc4ccc(Cl)cc4F)n3n2)n[nH]1 [gandotinib]
How it was run: as §1

tozasertib = compound: Cc1cc(Nc2cc(N3CCN(C)CC3)nc(Sc3ccc(NC(=O)C4CC4)cc3)n2)n[nH]1 [tozasertib]
How it was run: as §1

doramapimod = compound: Cc1ccc(-n2nc(C(C)(C)C)cc2NC(=O)Nc2ccc(OCCN3CCOCC3)c3ccccc23)cc1 [doramapimod]
How it was run: as §1

bafetinib = compound: Cc1ccc(NC(=O)c2ccc(CN3CC[C@H](N(C)C)C3)c(C(F)(F)F)c2)cc1Nc1nccc(-c2cncnc2)n1 [bafetinib]
How it was run: as §1

[2] = compound: Cc1cccc(CC(=O)N2CCc3c2ccc(-c2cn(C)c4ncnc(N)c24)c3F)n1
How it was run: as §1

nilotinib = compound: Cc1cn(-c2cc(NC(=O)c3ccc(C)c(Nc4nccc(-c5cccnc5)n4)c3)cc(C(F)(F)F)c2)cn1 [nilotinib]
How it was run: as §1

[3] = compound: Cc1nc(Nc2n[nH]c3c2CN(C(=O)N[C@H](CN(C)C)c2ccccc2)C3(C)C)c2sccc2n1
How it was run: as §1

dasatinib = compound: Cc1nc(Nc2ncc(C(=O)Nc3c(C)cccc3Cl)s2)cc(N2CCN(CCO)CC2)n1 [dasatinib]
How it was run: as §1

[4] = compound: Cc1ncc(-c2ccnc(Nc3ccc(S(C)(=O)=O)cc3)n2)n1C(C)C
How it was run: as §1

[5] = compound: Cn1cc(-c2ccc3c(c2)CCN3C(=O)Cc2cccc(C(F)(F)F)c2)c2c(N)ncnc21
How it was run: as §1

quisinostat = compound: Cn1cc(CNCC2CCN(c3ncc(C(=O)NO)cn3)CC2)c2ccccc21 [quisinostat]
How it was run: as §1

tipifarnib = compound: Cn1cncc1[C@@](N)(c1ccc(Cl)cc1)c1ccc2c(c1)c(-c1cccc(Cl)c1)cc(=O)n2C [tipifarnib]
How it was run: as §1

[6] = compound: NC(=O)Nc1cc(-c2cccc(F)c2)sc1C(=O)N[C@H]1CCCNC1
How it was run: as §1

[7] = compound: NC(=O)c1cnc(N[C@@H]2CCCC[C@@H]2N)nc1Nc1cccc(-n2nccn2)c1
How it was run: as §1

[8] = compound: NC1(c2ccc(-c3nc4ccn5c(=O)[nH]nc5c4cc3-c3ccccc3)cc2)CCC1
How it was run: as §1

Chain of UniProt Q96TA2 (Q96TA2 whole entry, looked up): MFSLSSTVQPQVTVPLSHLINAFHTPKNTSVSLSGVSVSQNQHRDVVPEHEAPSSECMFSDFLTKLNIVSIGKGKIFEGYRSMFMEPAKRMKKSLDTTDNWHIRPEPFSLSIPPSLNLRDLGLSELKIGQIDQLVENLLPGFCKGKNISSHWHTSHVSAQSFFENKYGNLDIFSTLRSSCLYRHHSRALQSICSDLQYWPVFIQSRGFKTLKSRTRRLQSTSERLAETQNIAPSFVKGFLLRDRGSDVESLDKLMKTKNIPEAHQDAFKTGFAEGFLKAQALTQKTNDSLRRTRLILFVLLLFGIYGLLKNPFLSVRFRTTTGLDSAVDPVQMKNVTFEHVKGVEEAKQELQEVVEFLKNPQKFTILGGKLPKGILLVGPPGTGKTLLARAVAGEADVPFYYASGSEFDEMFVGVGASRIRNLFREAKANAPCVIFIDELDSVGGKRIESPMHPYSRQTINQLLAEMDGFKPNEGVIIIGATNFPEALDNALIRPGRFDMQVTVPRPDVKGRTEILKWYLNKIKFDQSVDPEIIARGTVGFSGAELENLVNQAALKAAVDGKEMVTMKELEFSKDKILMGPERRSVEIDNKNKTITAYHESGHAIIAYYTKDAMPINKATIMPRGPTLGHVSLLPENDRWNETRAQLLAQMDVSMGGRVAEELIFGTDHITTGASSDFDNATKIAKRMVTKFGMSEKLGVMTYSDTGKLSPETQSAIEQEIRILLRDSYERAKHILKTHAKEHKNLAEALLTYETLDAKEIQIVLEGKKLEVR
Chain of UniProt P22695 (P22695 whole entry, looked up): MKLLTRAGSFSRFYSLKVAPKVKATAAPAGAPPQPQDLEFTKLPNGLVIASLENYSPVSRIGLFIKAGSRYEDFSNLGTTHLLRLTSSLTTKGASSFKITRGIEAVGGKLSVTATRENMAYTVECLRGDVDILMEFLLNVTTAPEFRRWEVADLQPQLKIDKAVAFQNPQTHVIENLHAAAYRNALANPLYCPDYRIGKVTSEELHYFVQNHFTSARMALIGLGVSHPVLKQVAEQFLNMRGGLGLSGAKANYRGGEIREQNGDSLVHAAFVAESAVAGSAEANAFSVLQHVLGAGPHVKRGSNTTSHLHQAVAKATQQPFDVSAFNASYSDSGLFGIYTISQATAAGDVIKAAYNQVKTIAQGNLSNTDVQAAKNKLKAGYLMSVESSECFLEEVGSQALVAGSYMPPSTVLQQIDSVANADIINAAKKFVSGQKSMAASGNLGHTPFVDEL
Chain of UniProt Q9Y484 (Q9Y484 whole entry, looked up): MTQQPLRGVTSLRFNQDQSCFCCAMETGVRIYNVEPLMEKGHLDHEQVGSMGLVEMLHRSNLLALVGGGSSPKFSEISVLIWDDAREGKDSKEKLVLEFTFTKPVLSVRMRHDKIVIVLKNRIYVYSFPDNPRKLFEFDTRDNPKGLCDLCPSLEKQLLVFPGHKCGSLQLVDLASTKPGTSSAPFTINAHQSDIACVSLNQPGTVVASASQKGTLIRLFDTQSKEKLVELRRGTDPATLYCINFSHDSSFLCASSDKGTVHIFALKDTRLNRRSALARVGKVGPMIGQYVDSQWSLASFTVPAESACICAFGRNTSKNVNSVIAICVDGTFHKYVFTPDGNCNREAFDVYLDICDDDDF
Chain of UniProt Q9Y6I4 (Q9Y6I4 whole entry, looked up): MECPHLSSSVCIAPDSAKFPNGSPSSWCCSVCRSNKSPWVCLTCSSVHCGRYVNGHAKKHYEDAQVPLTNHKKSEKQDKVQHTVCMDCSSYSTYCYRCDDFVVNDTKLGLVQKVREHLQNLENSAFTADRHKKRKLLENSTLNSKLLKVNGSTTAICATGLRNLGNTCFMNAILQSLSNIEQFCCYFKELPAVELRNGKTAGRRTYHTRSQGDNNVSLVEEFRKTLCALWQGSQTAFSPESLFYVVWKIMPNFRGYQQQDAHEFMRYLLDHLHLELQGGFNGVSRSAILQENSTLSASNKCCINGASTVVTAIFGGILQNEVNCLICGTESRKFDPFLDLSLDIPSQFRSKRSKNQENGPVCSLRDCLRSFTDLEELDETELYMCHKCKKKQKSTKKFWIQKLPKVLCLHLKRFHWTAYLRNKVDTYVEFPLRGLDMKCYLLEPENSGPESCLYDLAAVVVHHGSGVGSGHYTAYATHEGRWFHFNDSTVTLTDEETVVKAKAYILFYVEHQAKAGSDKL
Chain of UniProt Q99986 (Q99986 whole entry, looked up): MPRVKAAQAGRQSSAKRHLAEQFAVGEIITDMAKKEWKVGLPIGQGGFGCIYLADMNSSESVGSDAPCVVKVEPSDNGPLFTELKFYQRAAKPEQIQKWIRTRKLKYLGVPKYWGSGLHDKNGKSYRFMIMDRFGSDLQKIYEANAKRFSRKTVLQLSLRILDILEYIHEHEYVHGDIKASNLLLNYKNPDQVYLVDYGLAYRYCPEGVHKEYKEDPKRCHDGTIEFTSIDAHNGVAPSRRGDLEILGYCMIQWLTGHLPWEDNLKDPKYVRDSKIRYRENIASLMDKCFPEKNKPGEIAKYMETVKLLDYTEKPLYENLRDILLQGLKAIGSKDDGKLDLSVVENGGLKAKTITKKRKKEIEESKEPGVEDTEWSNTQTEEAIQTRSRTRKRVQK
Chain of UniProt Q9Y4E5 (Q9Y4E5 whole entry, looked up): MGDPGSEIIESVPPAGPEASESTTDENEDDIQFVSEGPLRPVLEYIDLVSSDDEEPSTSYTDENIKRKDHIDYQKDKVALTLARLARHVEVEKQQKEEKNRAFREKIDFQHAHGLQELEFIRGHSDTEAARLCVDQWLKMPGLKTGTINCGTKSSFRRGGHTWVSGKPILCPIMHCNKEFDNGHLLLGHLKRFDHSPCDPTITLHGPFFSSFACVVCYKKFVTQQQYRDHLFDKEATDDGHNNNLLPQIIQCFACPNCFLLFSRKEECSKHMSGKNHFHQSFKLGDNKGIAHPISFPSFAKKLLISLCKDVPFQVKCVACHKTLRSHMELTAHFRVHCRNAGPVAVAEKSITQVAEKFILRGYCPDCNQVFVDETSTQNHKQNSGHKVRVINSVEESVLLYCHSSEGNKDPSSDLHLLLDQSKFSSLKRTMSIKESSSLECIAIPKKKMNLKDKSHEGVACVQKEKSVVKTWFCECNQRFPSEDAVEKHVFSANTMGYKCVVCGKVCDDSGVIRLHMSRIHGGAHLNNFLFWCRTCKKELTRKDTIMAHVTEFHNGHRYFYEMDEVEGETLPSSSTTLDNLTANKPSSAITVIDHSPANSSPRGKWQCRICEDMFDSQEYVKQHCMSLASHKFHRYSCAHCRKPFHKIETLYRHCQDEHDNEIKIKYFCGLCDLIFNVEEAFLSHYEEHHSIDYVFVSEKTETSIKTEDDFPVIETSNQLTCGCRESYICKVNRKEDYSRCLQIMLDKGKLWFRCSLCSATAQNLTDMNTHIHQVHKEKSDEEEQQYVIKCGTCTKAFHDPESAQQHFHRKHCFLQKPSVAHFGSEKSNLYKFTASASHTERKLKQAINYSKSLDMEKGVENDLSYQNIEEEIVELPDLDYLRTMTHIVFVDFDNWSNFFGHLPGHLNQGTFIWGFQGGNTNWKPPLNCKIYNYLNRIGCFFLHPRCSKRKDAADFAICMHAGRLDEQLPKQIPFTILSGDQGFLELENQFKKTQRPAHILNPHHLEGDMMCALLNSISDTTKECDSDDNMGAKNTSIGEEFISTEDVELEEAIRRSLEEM
Chain of UniProt Q08AM6 (Q08AM6 whole entry, looked up): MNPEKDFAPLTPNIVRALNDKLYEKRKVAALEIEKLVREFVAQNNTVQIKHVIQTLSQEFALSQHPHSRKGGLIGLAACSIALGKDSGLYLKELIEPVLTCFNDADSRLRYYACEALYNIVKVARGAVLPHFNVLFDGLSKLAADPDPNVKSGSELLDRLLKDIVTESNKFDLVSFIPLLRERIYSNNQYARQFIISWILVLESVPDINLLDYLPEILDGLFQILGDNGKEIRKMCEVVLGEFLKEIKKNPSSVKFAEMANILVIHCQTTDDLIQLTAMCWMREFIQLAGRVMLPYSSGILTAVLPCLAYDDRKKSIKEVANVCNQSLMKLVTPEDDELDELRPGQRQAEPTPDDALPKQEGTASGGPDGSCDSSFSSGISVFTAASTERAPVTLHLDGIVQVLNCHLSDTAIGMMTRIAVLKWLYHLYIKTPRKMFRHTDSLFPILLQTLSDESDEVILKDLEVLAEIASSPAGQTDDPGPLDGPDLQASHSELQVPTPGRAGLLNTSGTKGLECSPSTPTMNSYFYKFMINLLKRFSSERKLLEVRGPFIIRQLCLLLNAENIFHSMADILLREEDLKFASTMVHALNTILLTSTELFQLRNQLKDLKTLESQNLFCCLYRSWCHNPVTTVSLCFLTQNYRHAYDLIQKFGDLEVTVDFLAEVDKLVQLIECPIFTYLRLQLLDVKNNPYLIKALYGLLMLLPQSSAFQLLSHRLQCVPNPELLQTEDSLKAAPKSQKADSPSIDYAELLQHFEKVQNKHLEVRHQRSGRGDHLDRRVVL

Row | Target | log2 fold change (lapatinib) | log2 fold change (pictilisib) | log2 fold change (crizotinib) | log2 fold change [1] | log2 fold change (duvelisib) | log2 fold change (gandotinib) | log2 fold change (tozasertib) | log2 fold change (doramapimod) | log2 fold change (bafetinib) | log2 fold change [2] | log2 fold change (nilotinib) | log2 fold change [3] | log2 fold change (dasatinib) | log2 fold change [4] | log2 fold change [5] | log2 fold change (quisinostat) | log2 fold change (tipifarnib) | log2 fold change [6] | log2 fold change [7] | log2 fold change [8]
1 | ZNF451 (UniProt Q9Y4E5) | -0.044 | -0.054 | -0.042 | -0.053 | 0.007 | -0.069 | -0.045 | 0.052 | -0.074 | 0.003 | 0.016 | 0.013 | -0.028 | -0.033 | 0.02 | -0.044 | -0.049 | 0.022 | 0.044 | -0.038
2 | VAC14 (UniProt Q08AM6) | -0.034 | -0.005 | -0.047 | -0.028 | -0.004 | -0.069 | -0.005 | 0.037 | -0.036 | 0.067 | -0.014 | 0.018 | -0.022 | 0.009 | 0.058 | -0.07 | -0.059 | 0.012 | -0.002 | -0.027
3 | WDR45 isoform 2 (UniProt Q9Y484) | -0.002 | -0.011 | -0.048 | -0.229 (active) | -0.04 | -0.051 | -0.025 | 0.054 | -0.047 | 0.179 | 0.04 | -0.01 | -0.085 | -0.027 | 0.049 | 0.06 | 0.009 | 0.013 | -0.042 | -0.028
4 | UQCRC2 (UniProt P22695) | -0.04 | -0.008 | 0.019 | -0.011 | 0.001 | -0.004 | -0.025 | -0.027 | -0.05 | -0.007 | 0.034 | -0.028 | 0 | 0.004 | -0.043 | 0.007 | -0.011 | 0.02 | -0.008 | 0.011
5 | USP3 (UniProt Q9Y6I4) | -0.016 | 0.001 | -0.033 | 0.031 | 0.01 | -0.056 | 0.021 | -0.03 | 0.01 | -0.04 | 0.045 | -0.015 | -0.028 | 0.028 | 0.008 | -0.01 | -0.054 | 0.107 | -0.005 | -0.042
6 | VRK1 (UniProt Q99986) | -0.005 | 0.002 | -0.023 | 0.172 | 0.013 | -0.078 | -0.052 | -0.052 | -0.042 | -0.014 | -0.002 | 0 | -0.001 | 0.005 | 0.032 | -0.059 | -0.018 | 0.015 | 0.003 | -0.046
7 | YME1L1 (UniProt Q96TA2) | -0.025 | -0.034 | -0.073 | 0.01 | -0.017 | -0.112 | 0.048 | -0.023 | -0.024 | 0.055 | 0.011 | -0.06 | 0 | 0.026 | -0.044 | -0.045 | -0.019 | 0.016 | 0.06 | -0.059
